From PubChem BioAssay
NadD inh – blocks S. aureus nicotinate mononucleotide adenylyltransferase | purified NadD enzyme, colorimetric absorbance read-out | inhibition, % at 20 µM | 360,000 compounds, 0.78% hits; in the data active means inhibition above about 26%
PP5 primary – blocks human protein phosphatase 5 activity; purified PP5c, OMFP substrate fluorescence; inhibition, % at 6.7 µM; AID 1987; P53041; 320,000 compounds, 0.18% hits;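 active means inhibition above the campaign's mean inhibition across all tested compounds plus 3 SD, cut at about 9.5% in these data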
Rpn11 block – blocks the human proteasome subunit Rpn11; O00487; inhibition, % at 20 µM; AID 588493; 360,000 compounds, 0.59% hits; human 26S proteasome, Ub4-pepOG fluorescence polarization; 20S core pre-blocked with epoxomicin;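 active means inhibition at 20 µM, scaled to each plate's controls, above about 33%, limit read from the data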
Target sequence (O00487 whole entry, looked up): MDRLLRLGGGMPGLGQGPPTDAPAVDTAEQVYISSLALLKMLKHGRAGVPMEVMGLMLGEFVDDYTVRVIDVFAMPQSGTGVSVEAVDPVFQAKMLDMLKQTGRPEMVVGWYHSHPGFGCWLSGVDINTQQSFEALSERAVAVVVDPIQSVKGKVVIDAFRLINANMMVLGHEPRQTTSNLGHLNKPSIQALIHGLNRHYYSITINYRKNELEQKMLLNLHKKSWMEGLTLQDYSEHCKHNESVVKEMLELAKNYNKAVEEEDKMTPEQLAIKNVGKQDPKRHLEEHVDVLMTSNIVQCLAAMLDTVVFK
PP1 inh – blocks human PP1-alpha phosphatase, a PP5 counter-screen | P62136 | purified PP1alpha, OMFP fluorescence | inhibition, % at 6.7 µM | 320,000 compounds, 0.9% hits | AID 2235;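 active means inhibition above the mean inhibition of all tested compounds plus 3 SD, computed separately for each screening campaign, cut at about 15% in these data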
Target sequence (P62136 whole entry, looked up): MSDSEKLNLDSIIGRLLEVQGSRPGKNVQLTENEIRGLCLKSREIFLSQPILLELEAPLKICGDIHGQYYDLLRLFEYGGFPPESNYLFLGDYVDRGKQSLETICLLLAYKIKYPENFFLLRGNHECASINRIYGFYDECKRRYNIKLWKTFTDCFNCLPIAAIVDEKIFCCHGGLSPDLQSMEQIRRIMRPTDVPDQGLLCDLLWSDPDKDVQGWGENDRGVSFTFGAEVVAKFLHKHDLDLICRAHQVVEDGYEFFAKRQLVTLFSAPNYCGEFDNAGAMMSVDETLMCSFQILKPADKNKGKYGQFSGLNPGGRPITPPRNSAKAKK
PREPL inh – human PREPL enzyme inhibition | Q4J6C6 | recombinant PREPL, fluorescence polarization activity-based probe | inhibition, % at 5.96 µM | 320,000 compounds, 0.68% hits | AID 2751; in the data active means inhibition above about 43%
Rpn11 confirm – confirmation of human proteasome Rpn11 inhibitors; shares compounds with Rpn11 block; purified human 26S proteasome, Ub4-pepOG fluorescence polarization; proteasome pretreated with epoxomicin; inhibition, % at 20 µM; 1,900 compounds, 29% hits; AID 602318
MMP-2 inh – MMP-2 (human) inhibition counter-screen; shares compounds with Rpn11 block; recombinant MMP-2, FRET peptide cleavage fluorescence; inhibition, % at 20 µM; 1,900 compounds, 4% hits; AID 602330;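 further: human MMP-2 activated beforehand with APMA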
Thrombin FP – thrombin (bovine) inhibition counter-screen; AID 602333; shares compounds with Rpn11 block; inhibition, % at 20 µM; bovine thrombin cleavage of Ub4-pepOG, fluorescence polarization; 1,900 compounds, 13% hits;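 active means mean inhibition at least 40% at 20 µM, or signal 3 deviations below plate average, so some actives read negative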
Numbers stand for hits; – = inactive; · = no result given; + = active, no number. Shown are actives, neighbours in structure and some others; about 2.4% of the full set was active somewhere. Unless noted, no stated cut-off is given here; in the data, active means inhibition above about 40%; inactive means the rest.

SMILES	NadD inh	PP5 primary	Rpn11 block	PP1 inh	PREPL inh	Rpn11 confirm	MMP-2 inh	Thrombin FP
c1ccc(C[n+]2cccc(-c3ccccc3)c2)cc1	–	–	–	–	–	·	·	·
Cc1ccc(CSCC(=O)N/N=C/c2ccc(OCC(=O)Nc3ccc(C)cc3)cc2)cc1	–	–	102	–	–	80	–	–
Oc1ccc(C[C@H]2CN([C@@H](Cc3ccccc3)CN3CCC[C@@H]3CN3C(=S)NC[C@@H]3Cc3ccccc3)C(=S)N2CC2CCCCC2)cc1	–	·	–	·	·	·	·	·
CCOc1cc(/C=C(\C#N)C(=O)Nc2cccc(C(=O)O)c2)ccc1OCc1ccc(Br)cc1	–	–	107	–	–	–	–	–
CC(C)(C)c1ccc(/C=N/N2C(=O)CSC2=S)cc1	–	–	48	–	–	–	–	–
O=C(COC(=O)CCNS(=O)(=O)c1ccc(Cl)cc1)Nc1ccccc1OC(F)F	–	·	89.2	·	·	–	–	–
O=c1cc(N2CCc3ccccc3C2)[nH]c(=O)n1Cc1ccc(F)cc1	–	–	55.8	–	–	–	–	–
Cc1ccc(-n2nc3c(c2NC(=O)c2cccs2)CS(=O)(=O)C3)cc1C	–	–	–	–	–	·	·	·
CCCOc1ccc(C(=O)NC(=S)N2CCN(c3cc4c(cc3F)c(=O)c(C(=O)O)cn4CC)CC2)cc1	–	–	154	–	–	–	–	–
Cc1ccc(CN2CCSCC2)c(C)c1	–	–	–	–	–	·	·	·
Cc1cc(/C=C2/C(=N)N3C(c4ccccc4)=CSC3=NC2=O)c(C)n1-c1ccccc1	–	–	–	–	–	·	·	·
O=C(c1cccc(C(=O)N2CCN(c3ncccn3)CC2)c1)N1CCN(c2ncccn2)CC1	–	–	–	–	–	·	·	·
COc1ccccc1N1C(=O)S/C(=C\c2ccc(C)s2)C1=O	–	–	96.4	–	–	56.8	–	–
COC(=O)C(CCSC)NC(=O)c1cn(-c2ccc(OC)cc2)c(=O)c2ccccc12 (stereo not drawn)	–	–	–	–	–	·	·	·
O=C(NCc1ccc(F)cc1)c1[nH]c(C(F)(F)F)nc1-c1ccccc1	–	·	–	·	·	·	·	·
O=C(COC(=O)[C@@H]1CC(O)CN1S(=O)(=O)c1ccc2c(c1)OCCO2)Nc1ccccc1F (stereo partly drawn)	–	–	–	–	–	·	·	·
O=[N+]([O-])c1ccc(C=NNc2ccccc2)cc1	–	·	55	·	·	–	–	–
O=C(Nc1ccc2oc(-c3ccncc3)nc2c1)c1ccc(Br)o1	–	–	75.7	–	–	–	–	–
Cc1cc(Oc2ccc(N)cn2)cc(C)c1Cl	–	–	–	–	–	·	·	·
N#C/C(=C\c1ccc(OC(=O)c2ccc(Cl)s2)cc1)c1nc2ccccc2[nH]1	–	–	49	–	–	–	–	–
CCOC(=O)c1sc2nc3c(SCCC(=O)O)cc(C(=O)c4cc(OC)ccc4O)cn3c(=O)c2c1C	43.5	·	162.8	·	·	80.4	–	–
COc1ccc(C#Cc2ccc3c(c2)O[C@@H](CN(C)C(=O)Nc2cccc(OC)c2)[C@H](C)CN([C@@H](C)CO)S3(=O)=O)cc1	–	·	47	·	·	41	–	–
O=C(CN(C1CCCCC1)S(=O)(=O)c1ccccc1)N1CCCC1	–	–	37.4	–	–	–	–	–
CN1CCN(C(=O)C[C@H]2C[C@H]3c4cc(NC(=O)NC5CCCCC5)ccc4O[C@H]3[C@@H](CO)O2)CC1	–	·	–	·	·	·	·	·
COc1cc(/C=C2\SC(=S)N(NS(=O)(=O)c3ccccc3)C2=O)ccc1O	–	–	78	–	–	50	–	52
SMILES	NadD inh	PP5 primary	Rpn11 block	PP1 inh	PREPL inh	Rpn11 confirm	MMP-2 inh	Thrombin FP
O=C(N/N=C/c1sc(=O)n(Cc2ccc(Br)cc2)c1Cl)c1ccco1	–	–	148	–	–	–	48	–
Cc1cc(C)n2[nH]c(=O)c(N=Nc3ccc(S(N)(=O)=O)cc3)c2n1	–	–	–	–	–	·	·	·
Clc1cccc2sc(N3CCOCC3)nc12	–	–	33	–	–	–	–	–
N#C/C(=C\c1ccc(O)c(O)c1)C(=O)Nc1ccccc1	–	–	56	–	–	91	–	–
O=C(Nc1ccccc1)c1ccc(OC(=O)c2ccccc2)cc1	–	–	–	–	–	·	·	·
O=C(OCC(=O)N1CCN(C(=O)c2ccco2)CC1)c1cc(-c2ccc(Cl)c(Cl)c2Cl)nc2ccccc12	–	–	–	–	–	·	·	·
Cc1ccc(N=C2NC(=O)/C(=C/c3cccs3)S2)cc1C	–	–	99	–	–	64	–	–
Cc1cc2oc3ccc(NCCCN4CCOCC4)cc3c(=O)c2cc1C	–	–	–	–	–	·	·	·
O=C(O)CC(C(=O)O)N1C(=O)/C(=C/C=C/c2ccco2)SC1=S (stereo not drawn)	–	–	64	–	–	97	59	–
O=C(CNC(=O)N1CC(=O)Nc2ccccc21)Nc1ccc(Cl)cc1Cl	–	·	–	·	·	·	·	·
CCOc1cc2c(cc1O)C(=NOC)CC1C2CCC2(C)C(O)CCC12 (stereo not drawn)	–	·	–	·	·	·	·	·
Nc1ccccc1Nc1cc(-c2ccccc2)[nH]n1	–	·	42.9	·	·	–	–	–
CCOc1ccc(C2/C(=C(\O)c3ccc4c(c3)OCCO4)C(=O)C(=O)N2CCN2CCOCC2)cc1OC (stereo not drawn)	–	·	–	·	·	·	·	·
COc1ccc(-c2csc(NCCc3nc4cc(Cl)c(N5CCCCC5)cc4n3CCOCCO)n2)cc1	–	–	42	–	–	–	–	–
O=C(N/N=C/c1cc([N+](=O)[O-])ccc1O)c1cc(-c2ccccc2)nc2ccccc12	31	–	42	–	–	43	–	–
CCCCC(=O)N(C)c1c(CC)nc2c(OCC=C(C)C)cccn12	–	·	–	·	·	·	·	·
O=C(c1ccc(Nc2cccc(C(F)(F)F)c2)nc1)N1CCCC1	–	–	–	–	–	·	·	·
Cc1ccccc1CNC1CCCCC1	–	–	–	–	–	·	·	·
COc1cccc(OC)c1C(=O)NCCN1CCN(C(=O)c2c(OC)cccc2OC)CC1	–	–	134	–	–	–	–	–
Cc1cc(C)cc(Cn2cc(CN3CC(N4CCN(CCO)CC4)CS3(=O)=O)nn2)c1 (stereo not drawn)	–	·	·	·	·	·	·	·
CCOc1ccc2oc(C(=O)N3CCN(c4ccccn4)CC3)c(C)c2c1	–	·	–	·	·	·	·	·
COCCNCC(=O)Nc1ccc(C)c(S(=O)(=O)N2CCCCC2)c1	–	–	–	–	–	·	·	·
N#CCC(=O)Nc1ccc(C(=O)OCC(=O)c2ccc3c(c2)NC(=O)CO3)cc1	–	–	45	16	–	–	–	–
Cn1ncc(Cl)c1C(=O)Nc1cc(C(F)(F)F)ccc1F	–	–	+	–	–	–	–	–
